# Reference: PMC7862700, “An all-to-all approach to the identification of sequence-specific readers for epigenetic DNA modifications on cytosine”
# Key:
# Test in all cases: DAPPL (digital affinity profiling via proximity ligation, sequencing); 10 mM Tris-HCl pH 7.5, 50 mM NaCl, 1 mM DTT, 4% glycerol, room temperature, 30 min; GST-TFs on glutathione beads, 16-mer random dsDNA library, 0.1% formaldehyde crosslink after washing; high values mean tight binding
# FLI1 = biological target: T1, FLI1 (Homo sapiens, UniProt Q01543 1-452); details: protein: recombinant; tags: N-terminal GST; dsDNA, one strand shown
# T1 sequence: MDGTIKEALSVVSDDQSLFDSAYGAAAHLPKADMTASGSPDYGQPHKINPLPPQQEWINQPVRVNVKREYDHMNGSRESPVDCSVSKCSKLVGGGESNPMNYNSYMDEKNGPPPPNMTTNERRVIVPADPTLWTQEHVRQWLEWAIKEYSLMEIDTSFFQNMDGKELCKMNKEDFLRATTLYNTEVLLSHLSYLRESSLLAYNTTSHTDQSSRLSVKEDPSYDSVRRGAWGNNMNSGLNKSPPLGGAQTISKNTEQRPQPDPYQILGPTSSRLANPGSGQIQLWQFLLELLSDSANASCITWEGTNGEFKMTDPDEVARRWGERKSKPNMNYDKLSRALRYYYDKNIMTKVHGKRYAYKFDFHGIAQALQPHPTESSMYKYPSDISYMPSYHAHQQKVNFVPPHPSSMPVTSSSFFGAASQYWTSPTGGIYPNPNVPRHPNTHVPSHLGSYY
# Method in brief: (§1)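 Human transcription factors fused to GST were expressed in yeast, captured on glutathione beads, given DNA barcodes and pooled with a GST-only negative control. Pools were incubated with 200 nmole of a 16-mer random double-stranded DNA library in Tris/NaCl/DTT/glycerol buffer at room temperature for 30 min. They were then washed, crosslinked with 0.1% formaldehyde, proximity-ligated (BsaI/T4 ligase, 1 h, 37 °C), PCR-amplified and sequenced on an Illumina NextSeq500. Binding signal is each 6-mer's read frequency for a factor divided by its frequency for the GST control.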
# ELK1 = biological target: T2, ELK1 (Homo sapiens, UniProt P19419 1-428); details: protein: recombinant; tags: N-terminal GST; dsDNA, one strand shown
# T2 sequence: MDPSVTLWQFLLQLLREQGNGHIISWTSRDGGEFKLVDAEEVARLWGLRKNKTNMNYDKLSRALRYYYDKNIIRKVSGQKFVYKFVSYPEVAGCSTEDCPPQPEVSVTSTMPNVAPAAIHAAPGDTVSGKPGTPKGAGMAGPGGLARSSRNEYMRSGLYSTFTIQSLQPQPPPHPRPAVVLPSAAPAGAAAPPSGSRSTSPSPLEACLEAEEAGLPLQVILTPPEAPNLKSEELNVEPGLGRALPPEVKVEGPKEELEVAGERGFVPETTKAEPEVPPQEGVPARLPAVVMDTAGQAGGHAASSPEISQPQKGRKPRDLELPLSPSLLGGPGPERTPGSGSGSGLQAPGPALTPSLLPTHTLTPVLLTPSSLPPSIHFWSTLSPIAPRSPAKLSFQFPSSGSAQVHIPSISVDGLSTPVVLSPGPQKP
# Method in brief: as §1
# GABPA = biological target: T3, GABPA (Homo sapiens, UniProt Q06546 1-454); details: protein: recombinant; tags: N-terminal GST; dsDNA, one strand shown
# T3 sequence: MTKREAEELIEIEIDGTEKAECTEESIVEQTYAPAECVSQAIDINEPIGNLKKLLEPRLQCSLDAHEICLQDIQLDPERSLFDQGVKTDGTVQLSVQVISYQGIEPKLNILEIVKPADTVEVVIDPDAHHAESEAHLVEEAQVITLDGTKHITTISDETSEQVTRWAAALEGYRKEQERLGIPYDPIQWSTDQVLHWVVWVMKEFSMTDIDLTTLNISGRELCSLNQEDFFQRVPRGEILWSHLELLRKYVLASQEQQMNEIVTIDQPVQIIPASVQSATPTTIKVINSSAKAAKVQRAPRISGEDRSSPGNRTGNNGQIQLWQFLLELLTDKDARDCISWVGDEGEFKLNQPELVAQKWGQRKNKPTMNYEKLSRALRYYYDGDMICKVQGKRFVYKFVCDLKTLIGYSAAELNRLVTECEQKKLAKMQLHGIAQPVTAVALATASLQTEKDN
# Method in brief: as §1
# ERG = biological target: T4, ERG (Homo sapiens, UniProt P11308 1-479); details: protein: recombinant; tags: N-terminal GST; dsDNA, one strand shown
# T4 sequence: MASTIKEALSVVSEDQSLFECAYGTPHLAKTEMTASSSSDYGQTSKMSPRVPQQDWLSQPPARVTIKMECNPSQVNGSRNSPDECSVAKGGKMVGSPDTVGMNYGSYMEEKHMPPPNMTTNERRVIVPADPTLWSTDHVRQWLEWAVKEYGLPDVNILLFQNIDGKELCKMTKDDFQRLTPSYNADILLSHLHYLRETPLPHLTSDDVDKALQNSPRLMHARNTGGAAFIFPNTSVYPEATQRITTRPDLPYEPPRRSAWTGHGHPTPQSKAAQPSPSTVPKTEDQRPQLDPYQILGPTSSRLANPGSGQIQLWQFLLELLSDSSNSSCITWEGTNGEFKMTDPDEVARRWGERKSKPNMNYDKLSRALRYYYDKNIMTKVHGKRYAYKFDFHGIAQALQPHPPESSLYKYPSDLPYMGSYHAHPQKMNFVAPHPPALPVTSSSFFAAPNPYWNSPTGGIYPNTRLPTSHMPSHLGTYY
# Method in brief: as §1
# ELF1 = ELF1 (Homo sapiens, UniProt P32519 1-619); details: protein: recombinant; tags: N-terminal GST; dsDNA, one strand shown
# ELF1, sequence (P32519 whole entry): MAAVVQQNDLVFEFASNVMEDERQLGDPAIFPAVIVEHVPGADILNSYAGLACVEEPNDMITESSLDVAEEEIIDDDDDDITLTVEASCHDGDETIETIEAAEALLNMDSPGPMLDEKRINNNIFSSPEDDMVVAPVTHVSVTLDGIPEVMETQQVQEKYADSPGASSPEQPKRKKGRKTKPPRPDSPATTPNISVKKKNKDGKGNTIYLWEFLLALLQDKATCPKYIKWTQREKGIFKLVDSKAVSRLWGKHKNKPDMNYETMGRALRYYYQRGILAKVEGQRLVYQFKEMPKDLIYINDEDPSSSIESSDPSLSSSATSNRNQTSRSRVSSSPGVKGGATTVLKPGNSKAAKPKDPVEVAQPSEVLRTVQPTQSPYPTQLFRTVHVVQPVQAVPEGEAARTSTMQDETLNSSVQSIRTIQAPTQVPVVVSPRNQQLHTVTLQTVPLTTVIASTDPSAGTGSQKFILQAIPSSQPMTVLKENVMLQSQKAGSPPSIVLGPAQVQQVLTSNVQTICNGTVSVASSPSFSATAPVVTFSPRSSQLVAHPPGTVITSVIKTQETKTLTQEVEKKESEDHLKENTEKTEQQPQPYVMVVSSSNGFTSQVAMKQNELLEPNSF
# Method in brief: as §1
# EHF = biological target: T5, EHF (Homo sapiens, UniProt Q9NZC4 1-300); details: protein: recombinant; tags: N-terminal GST; dsDNA, one strand shown
# T5 sequence: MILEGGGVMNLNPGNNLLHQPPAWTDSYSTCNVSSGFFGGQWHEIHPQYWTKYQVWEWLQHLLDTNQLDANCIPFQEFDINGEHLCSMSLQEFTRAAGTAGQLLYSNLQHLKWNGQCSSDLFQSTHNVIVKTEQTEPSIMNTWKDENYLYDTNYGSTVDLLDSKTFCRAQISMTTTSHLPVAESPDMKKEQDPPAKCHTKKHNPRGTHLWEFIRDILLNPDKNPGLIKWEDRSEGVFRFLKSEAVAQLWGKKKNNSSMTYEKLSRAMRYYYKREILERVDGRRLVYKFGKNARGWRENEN
# Method in brief: as §1
# SPI1 = SPI1 (Homo sapiens, UniProt P17947 1-270); details: protein: recombinant; tags: N-terminal GST; dsDNA, one strand shown
# Method in brief: as §1
# SPIB = SPIB (Homo sapiens, UniProt Q01892 1-262); details: protein: recombinant; tags: N-terminal GST; dsDNA, one strand shown
# SPIB, sequence (Q01892 whole entry): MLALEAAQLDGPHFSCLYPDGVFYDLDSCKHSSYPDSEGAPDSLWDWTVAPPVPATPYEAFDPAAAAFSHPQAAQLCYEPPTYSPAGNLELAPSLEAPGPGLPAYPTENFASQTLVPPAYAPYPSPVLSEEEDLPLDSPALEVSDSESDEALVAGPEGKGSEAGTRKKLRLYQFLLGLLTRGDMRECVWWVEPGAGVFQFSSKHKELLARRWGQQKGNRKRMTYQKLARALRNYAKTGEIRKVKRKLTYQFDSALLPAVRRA
# Method in brief: as §1
# ELK3 = biological target: T6, ELK3 (Homo sapiens, UniProt P41970 1-407); details: protein: recombinant; tags: N-terminal GST; dsDNA, one strand shown
# T6 sequence: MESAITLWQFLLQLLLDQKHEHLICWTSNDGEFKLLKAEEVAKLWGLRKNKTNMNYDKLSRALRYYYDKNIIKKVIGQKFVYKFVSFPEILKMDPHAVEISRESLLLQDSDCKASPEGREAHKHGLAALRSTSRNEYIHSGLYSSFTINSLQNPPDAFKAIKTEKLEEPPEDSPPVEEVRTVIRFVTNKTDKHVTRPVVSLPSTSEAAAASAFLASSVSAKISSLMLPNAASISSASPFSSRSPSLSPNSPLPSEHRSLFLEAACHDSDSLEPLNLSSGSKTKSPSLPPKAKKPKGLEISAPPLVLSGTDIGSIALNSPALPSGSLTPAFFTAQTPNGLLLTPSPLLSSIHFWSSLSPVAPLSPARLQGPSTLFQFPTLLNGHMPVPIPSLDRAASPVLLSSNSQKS
# Method in brief: as §1
# FEV = biological target: T7, FEV (Homo sapiens, UniProt Q99581 1-238); details: protein: recombinant; tags: N-terminal GST; dsDNA, one strand shown
# T7 sequence: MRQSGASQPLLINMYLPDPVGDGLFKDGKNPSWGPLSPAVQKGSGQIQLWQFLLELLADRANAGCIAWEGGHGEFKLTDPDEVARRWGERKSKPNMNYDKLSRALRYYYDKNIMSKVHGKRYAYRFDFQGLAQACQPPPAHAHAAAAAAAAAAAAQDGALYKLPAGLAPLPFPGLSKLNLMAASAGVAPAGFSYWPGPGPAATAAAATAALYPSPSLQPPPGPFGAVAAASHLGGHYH
# Method in brief: as §1
# ETV5 = ETV5 (Homo sapiens, UniProt P41161 1-510); details: protein: recombinant; tags: N-terminal GST; dsDNA, one strand shown
# ETV5, sequence (P41161 whole entry): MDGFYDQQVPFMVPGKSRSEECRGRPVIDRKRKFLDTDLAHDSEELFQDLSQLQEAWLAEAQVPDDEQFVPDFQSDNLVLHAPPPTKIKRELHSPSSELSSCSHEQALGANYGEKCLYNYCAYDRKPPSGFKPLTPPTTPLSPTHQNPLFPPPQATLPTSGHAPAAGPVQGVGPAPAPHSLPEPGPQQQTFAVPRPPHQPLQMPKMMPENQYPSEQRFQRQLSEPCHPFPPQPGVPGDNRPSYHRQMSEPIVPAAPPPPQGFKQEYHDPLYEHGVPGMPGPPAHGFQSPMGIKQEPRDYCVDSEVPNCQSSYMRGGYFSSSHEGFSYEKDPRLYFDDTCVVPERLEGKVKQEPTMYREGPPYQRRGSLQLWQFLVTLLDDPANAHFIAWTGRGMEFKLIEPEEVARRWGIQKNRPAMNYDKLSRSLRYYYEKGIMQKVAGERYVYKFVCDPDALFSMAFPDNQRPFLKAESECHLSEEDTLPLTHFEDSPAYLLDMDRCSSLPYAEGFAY
# Method in brief: as §1
# HSF1 = HSF1 (Homo sapiens, UniProt Q00613 1-529); details: protein: recombinant; tags: N-terminal GST; chain copies: 3; dsDNA, one strand shown
# HSF1, sequence (Q00613 whole entry): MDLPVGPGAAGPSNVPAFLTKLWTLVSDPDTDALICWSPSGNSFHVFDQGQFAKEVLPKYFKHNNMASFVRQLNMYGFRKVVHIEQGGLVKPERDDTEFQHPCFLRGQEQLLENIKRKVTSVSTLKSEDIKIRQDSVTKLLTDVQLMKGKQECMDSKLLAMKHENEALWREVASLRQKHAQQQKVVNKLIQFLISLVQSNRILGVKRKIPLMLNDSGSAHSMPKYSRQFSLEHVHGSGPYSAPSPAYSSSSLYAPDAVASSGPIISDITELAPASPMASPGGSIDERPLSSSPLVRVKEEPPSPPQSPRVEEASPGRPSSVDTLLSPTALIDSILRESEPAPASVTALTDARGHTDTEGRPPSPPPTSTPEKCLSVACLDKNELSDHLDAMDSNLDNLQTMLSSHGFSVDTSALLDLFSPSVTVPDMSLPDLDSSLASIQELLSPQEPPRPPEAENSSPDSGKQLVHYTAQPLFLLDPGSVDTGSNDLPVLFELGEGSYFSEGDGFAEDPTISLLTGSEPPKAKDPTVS
# Method in brief: as §1
# SPIC = biological target: T8, SPIC (Homo sapiens, UniProt Q8N5J4 1-248); details: protein: recombinant; tags: N-terminal GST; dsDNA, one strand shown
# T8 sequence: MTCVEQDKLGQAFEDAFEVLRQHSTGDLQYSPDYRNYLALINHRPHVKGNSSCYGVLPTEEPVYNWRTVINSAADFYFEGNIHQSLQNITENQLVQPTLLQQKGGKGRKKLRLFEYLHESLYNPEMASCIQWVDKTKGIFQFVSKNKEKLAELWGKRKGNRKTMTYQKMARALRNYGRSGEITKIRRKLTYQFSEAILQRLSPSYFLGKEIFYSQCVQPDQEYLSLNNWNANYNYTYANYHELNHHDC
# Method in brief: as §1
# ELF4 = ELF4 (Homo sapiens, UniProt Q99607 1-663); details: protein: recombinant; tags: N-terminal GST; dsDNA, one strand shown
# ELF4, sequence (Q99607 whole entry): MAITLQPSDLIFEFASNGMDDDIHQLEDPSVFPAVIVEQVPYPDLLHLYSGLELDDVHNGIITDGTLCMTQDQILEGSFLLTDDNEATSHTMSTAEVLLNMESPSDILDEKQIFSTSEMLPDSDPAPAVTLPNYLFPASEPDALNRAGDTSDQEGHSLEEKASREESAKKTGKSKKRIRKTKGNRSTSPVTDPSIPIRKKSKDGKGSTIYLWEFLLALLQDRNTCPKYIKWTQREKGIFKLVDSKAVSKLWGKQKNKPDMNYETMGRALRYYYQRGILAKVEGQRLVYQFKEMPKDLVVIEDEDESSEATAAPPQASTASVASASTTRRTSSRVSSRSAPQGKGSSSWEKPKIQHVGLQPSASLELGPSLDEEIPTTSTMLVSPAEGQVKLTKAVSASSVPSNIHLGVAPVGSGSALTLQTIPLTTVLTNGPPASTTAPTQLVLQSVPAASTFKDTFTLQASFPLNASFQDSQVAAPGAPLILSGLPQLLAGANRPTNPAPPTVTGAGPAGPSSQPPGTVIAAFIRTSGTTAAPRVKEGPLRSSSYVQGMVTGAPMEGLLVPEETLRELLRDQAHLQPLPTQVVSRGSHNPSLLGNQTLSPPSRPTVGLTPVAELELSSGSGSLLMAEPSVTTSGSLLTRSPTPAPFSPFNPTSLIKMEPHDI
# Method in brief: as §1
# ELK4 = biological target: T9, ELK4 (Homo sapiens, UniProt P28324-2 1-405); details: protein: recombinant; tags: N-terminal GST; dsDNA, one strand shown
# T9 sequence: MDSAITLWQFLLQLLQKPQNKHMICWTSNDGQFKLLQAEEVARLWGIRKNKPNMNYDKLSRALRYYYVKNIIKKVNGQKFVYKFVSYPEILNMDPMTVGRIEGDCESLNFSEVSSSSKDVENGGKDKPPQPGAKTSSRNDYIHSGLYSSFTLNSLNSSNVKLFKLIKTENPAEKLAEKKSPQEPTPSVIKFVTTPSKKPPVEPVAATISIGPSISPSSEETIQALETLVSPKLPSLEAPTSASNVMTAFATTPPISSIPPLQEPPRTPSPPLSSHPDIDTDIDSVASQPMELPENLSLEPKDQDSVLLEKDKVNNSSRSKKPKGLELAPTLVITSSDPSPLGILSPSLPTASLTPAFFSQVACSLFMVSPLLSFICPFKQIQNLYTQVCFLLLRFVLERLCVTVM
# Method in brief: as §1
# ETV2 = biological target: T10, ETV2 (Homo sapiens, UniProt O00321 1-342); details: protein: recombinant; tags: N-terminal GST; dsDNA, one strand shown
# T10 sequence: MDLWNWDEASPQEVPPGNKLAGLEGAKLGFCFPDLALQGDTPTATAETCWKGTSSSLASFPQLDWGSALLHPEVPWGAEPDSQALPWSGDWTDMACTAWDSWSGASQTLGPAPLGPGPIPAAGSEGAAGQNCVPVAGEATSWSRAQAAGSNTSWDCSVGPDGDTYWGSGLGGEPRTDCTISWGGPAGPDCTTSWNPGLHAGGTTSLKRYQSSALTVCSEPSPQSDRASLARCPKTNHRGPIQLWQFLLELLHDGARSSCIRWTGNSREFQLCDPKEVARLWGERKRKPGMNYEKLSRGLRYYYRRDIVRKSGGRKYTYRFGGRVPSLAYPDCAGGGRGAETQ
# Method in brief: as §1
# ELF3 = biological target: T11, ELF3 (Homo sapiens, UniProt P78545 1-371); details: protein: recombinant; tags: N-terminal GST; dsDNA, one strand shown
# T11 sequence: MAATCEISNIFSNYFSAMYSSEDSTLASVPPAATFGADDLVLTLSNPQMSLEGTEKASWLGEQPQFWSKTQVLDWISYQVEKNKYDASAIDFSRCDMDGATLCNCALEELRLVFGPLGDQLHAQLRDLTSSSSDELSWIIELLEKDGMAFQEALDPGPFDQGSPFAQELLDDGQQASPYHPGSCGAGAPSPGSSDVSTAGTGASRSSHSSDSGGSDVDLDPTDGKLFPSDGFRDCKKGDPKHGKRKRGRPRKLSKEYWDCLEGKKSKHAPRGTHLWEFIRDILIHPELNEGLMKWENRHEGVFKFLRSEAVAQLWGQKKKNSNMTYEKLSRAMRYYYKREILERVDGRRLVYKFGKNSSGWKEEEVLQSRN
# Method in brief: as §1
# CRX = CRX (Homo sapiens, UniProt O43186 1-299); details: protein: recombinant; tags: N-terminal GST; dsDNA, one strand shown
# CRX, sequence (O43186 whole entry): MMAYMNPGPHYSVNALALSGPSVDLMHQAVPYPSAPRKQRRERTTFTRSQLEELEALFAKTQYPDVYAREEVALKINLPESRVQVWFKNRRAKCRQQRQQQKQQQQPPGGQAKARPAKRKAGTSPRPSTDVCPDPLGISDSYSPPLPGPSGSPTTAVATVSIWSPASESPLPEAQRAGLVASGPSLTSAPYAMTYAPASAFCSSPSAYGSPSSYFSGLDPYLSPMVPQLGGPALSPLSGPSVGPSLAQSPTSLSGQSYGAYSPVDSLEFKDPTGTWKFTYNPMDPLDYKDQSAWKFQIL
# Method in brief: as §1
# ETV1 = ETV1 (Homo sapiens, UniProt P50549 1-477); details: protein: recombinant; tags: N-terminal GST; dsDNA, one strand shown
# ETV1, sequence (P50549 whole entry): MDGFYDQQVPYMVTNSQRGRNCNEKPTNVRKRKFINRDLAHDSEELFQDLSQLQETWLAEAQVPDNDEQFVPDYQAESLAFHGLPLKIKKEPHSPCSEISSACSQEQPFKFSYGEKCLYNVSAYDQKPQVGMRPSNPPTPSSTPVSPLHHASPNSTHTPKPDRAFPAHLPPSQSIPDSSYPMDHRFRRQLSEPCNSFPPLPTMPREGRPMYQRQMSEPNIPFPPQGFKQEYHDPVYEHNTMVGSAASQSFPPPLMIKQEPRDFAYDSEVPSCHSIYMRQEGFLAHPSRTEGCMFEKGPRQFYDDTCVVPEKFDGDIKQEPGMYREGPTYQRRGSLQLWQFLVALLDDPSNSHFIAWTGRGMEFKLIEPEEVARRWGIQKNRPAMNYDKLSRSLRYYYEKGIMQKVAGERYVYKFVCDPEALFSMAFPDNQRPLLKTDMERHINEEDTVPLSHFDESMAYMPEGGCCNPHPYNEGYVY
# Method in brief: as §1
sequence,measurement,setting,value
CTTAAA,binding signal,FLI1,"1.12 fold enrichment (6-mer frequency, TF over GST control)"
same,binding signal,ELK1,"1.14 fold enrichment (6-mer frequency, TF over GST control)"
same,binding signal,GABPA,"1.24 fold enrichment (6-mer frequency, TF over GST control)"
same,binding signal,ERG,"1.16 fold enrichment (6-mer frequency, TF over GST control)"
same,binding signal,ELF1,"1.22 fold enrichment (6-mer frequency, TF over GST control)"
same,binding signal,EHF,"1.2 fold enrichment (6-mer frequency, TF over GST control)"
same,binding signal,SPI1,"1.22 fold enrichment (6-mer frequency, TF over GST control)"
same,binding signal,SPIB,"1.23 fold enrichment (6-mer frequency, TF over GST control)"
same,binding signal,ELK3,"1.08 fold enrichment (6-mer frequency, TF over GST control)"
same,binding signal,FEV,"1.21 fold enrichment (6-mer frequency, TF over GST control)"
same,binding signal,ETV5,"1.21 fold enrichment (6-mer frequency, TF over GST control)"
same,binding signal,HSF1,"1.65 fold enrichment (6-mer frequency, TF over GST control)"
same,binding signal,SPIC,"1.21 fold enrichment (6-mer frequency, TF over GST control)"
same,binding signal,ELF4,"1.12 fold enrichment (6-mer frequency, TF over GST control)"
same,binding signal,ELK4,"1.11 fold enrichment (6-mer frequency, TF over GST control)"
same,binding signal,ETV2,"1.1 fold enrichment (6-mer frequency, TF over GST control)"
same,binding signal,ELF3,"1.2 fold enrichment (6-mer frequency, TF over GST control)"
same,binding signal,CRX,"2.38 fold enrichment (6-mer frequency, TF over GST control)"
same,binding signal,ETV1,"1.25 fold enrichment (6-mer frequency, TF over GST control)"
